From PubChem BioAssay
Results filed as inconclusive are left out. Calls of active or inactive are those of the source.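 How the source made its calls, unless noted: active means growth inhibition above 25% in both replicates, a cutoff set 3 SD above the mean; inconclusive means above 25% in only one replicate; inactive means the rest.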

What was measured:
[1] = reducers of endogenous Her2 protein level, primary screen, SKBR3 breast tumor cells, AlphaScreen, ATP viability (AID 461;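 active means Her2 level under about 52% in both replicate screens, with viability over 70% of control, limit read from the data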;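 on Her2 level: lower value means less Her2 protein in the cells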;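 on viability: percent of carrier control wells set as 100% viability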); conditions: 18-24 h, measured here: SKBR3 viability, ATP luminescence, at 10 µM
[2] = target: Receptor tyrosine-protein kinase erbB-2 (Homo sapiens) (UniProt P04626); assay: as above; conditions: 18-24 h, at 10 µM, stronger effect = lower value
[3] = SK-BR-3 cell growth inhibitors, pilot screen, 24 h, human (AID 572;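 active means viability at or below 10% of carrier control in both of two separate runs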;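 further: compound exposure lasted between 18 and 24 h rather than exactly 24 h; 100% = carrier-treated control wells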); conditions: SK-BR-3 viability, CellTiter-Glo luminescence, at 10 µM, stronger effect = lower value
[4] = HUVEC growth inhibition – cell-based, human, primary screen (AID 575;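 active means viability at or below 30% in both replicate assays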;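 further: 100% = median of untreated cell wells with 0.1% DMSO on each plate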); conditions: HUVEC proliferation, CellTiter-Glo luminescence, 72 h; at 10 µM; stronger effect = lower value
[5] = growth inhibitors of H69AR lung tumor, primary screen, human, duplicate replicates (AID 580;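 active means viability at or under a set limit in both replicates, limit being median viability minus 3 SD, cut at about 48% in these data, passing the limit was not always enough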;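 further: 100% = mean luminescence of untreated wells and 0% = no signal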); conditions: H69AR lung tumor cells viability, ATP luminescence, 72 h; at 10 µM; stronger effect = lower value
[6] = reversal of MRP1-mediated doxorubicin resistance, pilot screen, H69AR cells, doxorubicin co-treatment (AID 601;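 active means viability loss from added drug above about 55%, and viability with drug at most 40%, in both replicates, limit read from the data, passing the limit was not always enough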); conditions: CellTiter-Glo, 72 h, at 10 µM; for differential viability (reversal): stronger effect = higher value
[7] = 384-well plate pilot, post-Golgi transport modulator project, inhibition of yeast transport mutant growth (AID 636; in the data active means inhibition above about 31%); conditions: absorbance 615 nm, about 18 h, stronger effect = higher value
[8] = growth suppression of yeast trafficking mutant, preliminary HTS, modulators of trafficking downstream of Golgi apparatus project, 1536-format plate, OD 615 nm (AID 637; in the data active means inhibition above about 30%); conditions: yeast transport mutant growth, absorbance 615 nm, 18 h; stronger effect = higher value
[9] = OD615 S. cerevisiae growth inhibition, permissive medium, pilot counter-assay, permissive growth control for S. cerevisiae lifespan shortening project (AID 705); conditions: OD615, 24 h, at 10 µM, stronger effect = higher value
[10] = Restrictive medium S. cerevisiae growth inhibition, OD615, pilot screen of yeast lifespan reduction project, restrictive growth control (AID 706;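 active means growth inhibition above a set limit, 3 SD over mean compound inhibition, in both replicates, cut at about 43% in these data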;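 further: modified DeaD lifespan yeast strain shifted to restrictive glucose medium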); conditions: OD615, 48 h, at 10 µM, stronger effect = higher value
[11] = viability gain of MRP-1-high H69AR cells under doxorubicin, pilot screen, MRP-1 activator project, CellTiter-Glo, duplicate (AID 807;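 active means viability increase at or above a cutoff of the median across tested compounds plus 3 SD, cut at about 8.5% in these data, passing the limit was not always enough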;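 further: compound pretreatment 18-22 h then 72 h combined with doxorubicin; 0% = doxorubicin alone and 100% = vehicle without doxorubicin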); conditions: H69AR viability with doxorubicin, CellTiter-Glo luminescence; at 10 µM; stronger effect = higher value
[12] = growth suppression of beta-catenin knockout HCT116, pilot screen, human colon tumor cells (AID 823;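 active means cell viability at or below a set limit in both duplicate runs, the limit being the all-compound median minus 4 SD, cut at about 23% in these data, passing the limit was not always enough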;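 further: 0% = wells killed by 20 µM Hyamine and 100% = untreated DMSO cell wells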); conditions: CellTiter-Glo, 60 h, at 10 µM, stronger effect = lower value
[13] = growth suppression of PTEN-deleted HCT116, pilot screen, cell-based, HCT116 clonal line, CellTiter-Glo (AID 824;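 active means viability at or below 27.92% in each of two runs, the all-compound median minus 4 SD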;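 further: 0% = 20 µM Hyamine control and 100% = vehicle cell control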); conditions: 60 h, at 10 µM, stronger effect = lower value
[14] = inhibitors of the yeast RAM network, pilot screen, dse1pr::URA3 reporter, 5-FOA selection (AID 869;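 active means inhibition over a set limit, the all-compound mean plus 3 SD, in both replicate runs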;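 further: 0% = DMSO wells with no growth and 100% = 10 µM 1-NA-PP1 with full growth; RAM network block rescues cells from 5-FOA so hits raise OD615 growth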); conditions: S. cerevisiae dse1pr::URA3 5-FOA growth, OD615, 2 d; at 10 µM; stronger effect = higher value; strain carries analog-sensitive mutant Cbk1 kinase
[15] = RAM signaling pathway blockade in yeast – S. cerevisiae, Pdr1DBD-CYC8 efflux-inhibited sensitized strain, primary screen (AID 1298;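 active means RAM network inhibition above 8.4% in each of two replicates, 3 SD over the compound average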;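 further: 0% = DMSO untreated cells without growth and 100% = 10 µM 1-NA-PP1 full growth; higher means more yeast growth rescued from 5-FOA killing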); conditions: S. cerevisiae cbk1-as DSE1-URA3 strain, 5-FOA growth OD615, 2 d; at 50 µM; stronger effect = higher value
[16] = H69AR cells + 2 uM doxorubicin, measured here: viability with 2 uM doxorubicin, stronger effect = lower value
[17] = H69AR cells, compound alone cytotoxicity

Sequence of Receptor tyrosine-protein kinase erbB-2 (Homo sapiens) (P04626 whole entry, looked up): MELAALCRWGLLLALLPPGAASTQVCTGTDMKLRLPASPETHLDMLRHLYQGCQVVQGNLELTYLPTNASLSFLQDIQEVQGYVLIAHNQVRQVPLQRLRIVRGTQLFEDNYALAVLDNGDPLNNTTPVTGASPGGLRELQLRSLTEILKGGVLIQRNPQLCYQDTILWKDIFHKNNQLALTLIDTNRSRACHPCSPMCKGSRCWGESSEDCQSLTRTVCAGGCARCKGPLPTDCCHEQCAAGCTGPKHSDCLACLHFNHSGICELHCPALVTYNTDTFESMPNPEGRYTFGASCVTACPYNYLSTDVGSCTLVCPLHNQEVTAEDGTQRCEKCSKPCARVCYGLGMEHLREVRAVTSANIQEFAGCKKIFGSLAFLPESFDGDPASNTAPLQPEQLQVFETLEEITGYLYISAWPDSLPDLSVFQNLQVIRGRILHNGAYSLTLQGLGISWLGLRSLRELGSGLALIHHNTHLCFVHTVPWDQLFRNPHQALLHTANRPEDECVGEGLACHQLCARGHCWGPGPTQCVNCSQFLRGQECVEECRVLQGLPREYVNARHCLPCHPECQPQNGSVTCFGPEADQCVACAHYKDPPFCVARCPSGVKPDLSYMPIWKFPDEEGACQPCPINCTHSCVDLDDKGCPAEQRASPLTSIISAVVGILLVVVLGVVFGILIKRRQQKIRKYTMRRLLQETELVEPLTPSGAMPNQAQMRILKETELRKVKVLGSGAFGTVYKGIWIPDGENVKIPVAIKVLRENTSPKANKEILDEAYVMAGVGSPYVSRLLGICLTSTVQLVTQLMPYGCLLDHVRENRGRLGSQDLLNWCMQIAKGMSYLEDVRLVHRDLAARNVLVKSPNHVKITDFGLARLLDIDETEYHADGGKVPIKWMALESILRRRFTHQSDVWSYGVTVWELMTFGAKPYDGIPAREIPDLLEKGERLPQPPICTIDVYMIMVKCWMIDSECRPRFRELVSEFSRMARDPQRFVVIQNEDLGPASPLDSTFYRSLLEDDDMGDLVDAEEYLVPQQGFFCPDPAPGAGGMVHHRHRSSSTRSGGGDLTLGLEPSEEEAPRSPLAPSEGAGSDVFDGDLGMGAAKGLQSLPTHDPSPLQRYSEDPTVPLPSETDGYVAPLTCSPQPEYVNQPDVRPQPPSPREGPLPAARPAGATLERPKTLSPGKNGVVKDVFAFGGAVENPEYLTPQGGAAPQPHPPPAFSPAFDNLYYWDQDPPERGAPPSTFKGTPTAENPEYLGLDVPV

CCOC(=O)c1ccccc1NC(=O)c1cccnc1
83%: viability [1]
96.1%: viability [6, 17]
94.4%: viability [6, 16]
inactive: Her2 level [2] 117% | viability [3] 83% | viability [4] 94.8% | viability [5] 96.1% | differential viability (reversal) ([6]; H69AR cells + 2 uM doxorubicin) 1.67% | inhibition [7] 1.95% | inhibition [8] -4.59% | growth inhibition [9] -11.9% | growth inhibition [10] -21.3% | viability increase [11] 0.06% | viability [12] 104% | viability [13] 102% | inhibition [14] 1.57% | RAM network inhibition [15] 2.22%

CN(C)c1oc(-c2ccccc2F)nc1C#N
101%: viability [6, 17]
inactive: Her2 level [2] 99.5% | viability [3] 95% | viability [4] 82.3% | viability [5] 101% | differential viability (reversal) ([6]; H69AR cells + 2 uM doxorubicin) 11.8% | inhibition [7] -2.8% | inhibition [8] 6.56% | growth inhibition [9] -11.3% | growth inhibition [10] -2.67% | viability increase [11] -0.62% | viability [12] 112% | viability [13] 106% | inhibition [14] 0.58% | RAM network inhibition [15] 3.09%
95%: viability [1]
89.5%: viability [6, 16]

COc1ccc(C2CC(c3ccc(C)cc3)Nc3ncnn32)cc1 (stereo not drawn)
inactive: Her2 level [2] 96.5% | viability [3] 106% | viability [4] 105% | viability [5] 101% | differential viability (reversal) ([6]; H69AR cells + 2 uM doxorubicin) 14.9% | inhibition [7] -0.27% | inhibition [8] 3.28% | growth inhibition [9] 2% | growth inhibition [10] 20% | viability increase [11] -0.88% | viability [12] 104% | viability [13] 88.7% | inhibition [14] 1.41% | RAM network inhibition [15] 0.05%
101%: viability [6, 17]
106%: viability [1]
86.1%: viability [6, 16]

COc1ccc(C(=O)c2coc3ccc(O)c(CN4CCCCC4)c23)cc1
inactive: Her2 level [2] 106% | viability [3] 79.5% | viability [4] 66% | viability [5] 75.5% | differential viability (reversal) ([6]; H69AR cells + 2 uM doxorubicin) -0.2% | inhibition [7] -3.07% | inhibition [8] 5.33% | growth inhibition [9] -3.45% | growth inhibition [10] -4.88% | viability increase [11] -4.51% | viability [12] 40.5% | viability [13] 53.3% | inhibition [14] 0.725% | RAM network inhibition [15] 6.6%
75.7%: viability [6, 16]
75.5%: viability [6, 17]
79.5%: viability [1]

O=C(c1ccc(CNc2c(N3CCCC3)c(=O)c2=O)cc1)N1CCc2ccccc2C1
inactive: Her2 level [2] 100% | viability [3] 90.5% | viability [4] 104% | viability [5] 95.3% | differential viability (reversal) ([6]; H69AR cells + 2 uM doxorubicin) 2.69% | inhibition [7] 3.59% | inhibition [8] 6.67% | growth inhibition [9] -4% | growth inhibition [10] -0.375% | viability increase [11] -0.78% | viability [12] 92.6% | viability [13] 91% | inhibition [14] 0.36% | RAM network inhibition [15] 0.72%
90.5%: viability [1]
92.6%: viability [6, 16]
95.3%: viability [6, 17]

COc1ccc(OC)c2[nH]c(=O)c(CCNC(=O)C(C)C)cc12
inactive: Her2 level [2] 118% | viability [3] 109% | viability [4] 83.2% | viability [5] 88.6% | differential viability (reversal) ([6]; H69AR cells + 2 uM doxorubicin) -1.89% | inhibition [7] -3.33% | inhibition [8] 1.83% | growth inhibition [9] -3.17% | growth inhibition [10] -5.05% | viability increase [11] -0.71% | viability [12] 108% | viability [13] 103% | inhibition [14] 0.005% | RAM network inhibition [15] 1.31%
88.6%: viability [6, 17]
90.5%: viability [6, 16]
109%: viability [1]

COc1ccc(N2CCN(CCNC(=O)CCS(=O)(=O)c3cccc4nsnc34)CC2)cc1
inactive: Her2 level [2] 97% | viability [3] 90% | viability [4] 99.9% | viability [5] 103% | differential viability (reversal) ([6]; H69AR cells + 2 uM doxorubicin) 11.1% | inhibition [7] -6.58% | inhibition [8] -0.16% | growth inhibition [9] 0.45% | growth inhibition [10] 4.11% | viability increase [11] -1.51% | viability [12] 98.5% | viability [13] 95.2% | inhibition [14] 0.835% | RAM network inhibition [15] 5.62%
91.6%: viability [6, 16]
103%: viability [6, 17]
90%: viability [1]

O=C(c1ccc2c(c1)OCCO2)N1CCCCC1
inactive: Her2 level [2] 97% | viability [3] 117% | viability [4] 91.8% | viability [5] 101% | differential viability (reversal) ([6]; H69AR cells + 2 uM doxorubicin) -1.2% | inhibition [7] -0.91% | inhibition [8] 0.17% | growth inhibition [9] 3.7% | growth inhibition [10] 6.82% | viability increase [11] -1.22% | viability [12] 97.2% | viability [13] 97.4% | inhibition [14] 0.88% | RAM network inhibition [15] 5.28%
101%: viability [6, 17]
102%: viability [6, 16]
117%: viability [1]

O=C1C/C(=C/NCc2ccccc2)C(=O)N1
102%: viability [6, 16]
inactive: Her2 level [2] 111% | viability [3] 93% | viability [4] 95.5% | viability [5] 97.2% | differential viability (reversal) ([6]; H69AR cells + 2 uM doxorubicin) -4.96% | inhibition [7] 2.08% | inhibition [8] -9% | growth inhibition [9] -6.49% | growth inhibition [10] 0.205% | viability increase [11] 0.43% | viability [12] 99.7% | viability [13] 102% | inhibition [14] 1.04% | RAM network inhibition [15] 2.77%
93%: viability [1]
97.2%: viability [6, 17]
